The values that follow come from PubChem BioAssay (EPA / NIEHS).

Records with an inconclusive call do not appear. The source made the active and inactive calls. How the source made its calls, unless noted: active means hit-call score of the fitted dose curve at least 0.9, where 1 is the maximum; inactive means score below 0.9.

Assay [1] in a line: ATG_PBREM_CIS: Attagene CIS-FACTORIAL HepG2 Assay for human Phenobarbital-responsive Enhancer Module (PBREM) (AID 2282955). The settings on record: HepG2 PBREM cis-reporter, Attagene multiplexed transcription; actives raise or lower the signal. The essentials: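 Readout: reporter mRNA, fluorescent RT-PCR fragments separated by capillary electrophoresis. System: HepG2 transiently transfected with cis-regulated reporter units. Exposure: 24 h. Analysis: bidirectional, DMSO baseline.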

The target in assay [2] is Paired box protein Pax-6 (Homo sapiens) (UniProt P26367). In words: ATG_Pax6_CIS: Attagene CIS-FACTORIAL HepG2 Assay for human Paired Box 6 (PAX6) (AID 2282956). The settings on record: HepG2 CIS-FACTORIAL PAX6 reporter transcription, RNA readout; actives raise or lower the signal. The essentials:
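Multiplexed cis-reporter HepG2 system; 24 h treatment; reporter mRNA read by RT-PCR/CE fluorescence; bidirectional fit vs DMSO.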

The nature of assay [3]: ATG_PXRE_CIS: Attagene CIS-FACTORIAL HepG2 Assay for human Pregnane X Receptor Element (PXRE) (AID 2282957). The settings on record: HepG2 Attagene CIS-FACTORIAL PXRE reporter, mRNA; actives raise or lower the signal. The essentials: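 Transfect HepG2 with MRTUs (cis promoter elements); dose chemical, incubate 24 h; isolate RNA, RT with oligo(dT), PCR, 6-FAM label, HpaI cut, CE. Gain/loss fit vs DMSO.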

The nature of assay [4]: ATG_PPRE_CIS: Attagene CIS-FACTORIAL HepG2 Assay for human Peroxisome Proliferator-activated Response Element (PPRE) (AID 2282958). The settings on record: HepG2 PPRE cis-element reporter, Attagene transcription factor profiling; actives raise or lower the signal. The essentials:
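After human HepG2 hepatoma cells were transiently transfected with cis-promoter reporter constructs, they were exposed to test chemicals for 24 hours. Reporter RNA was then reverse-transcribed, PCR-amplified, FAM-labeled, HpaI-digested and quantified by capillary electrophoresis.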

Assay [5] in a line: ATG_RORE_CIS: Attagene CIS-FACTORIAL HepG2 Assay for human RAR-related Orphan Receptor Element (RORE) (AID 2282959). The conditions noted are these: HepG2 Attagene cis-factorial RORE reporter, mRNA; actives raise or lower the signal. The essentials:
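Measured here: transcript induction of a cis-regulated reporter in HepG2 cells transiently transfected via FuGene 6. After 24 h, RNA was processed by RT-PCR and fluorescent capillary electrophoresis; DMSO defined baseline activity.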

A short description of assay [6]: ATG_Sox_CIS: Attagene CIS-FACTORIAL HepG2 Assay for human SRY-box transcription factor (SOX) (AID 2282960). The conditions noted are these: HepG2 Attagene cis-factorial SOX reporter, mRNA; actives raise or lower the signal. The essentials: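 Using transiently transfected HepG2 cells, reporter transcription driven by cis elements was assessed 24 h after dosing. Signal was fluorescence of capillary-separated RT-PCR products, with DMSO defining baseline activity.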

The target in assay [7] is Transcription factor Sp1 (Homo sapiens) (UniProt P08047). In words: ATG_Sp1_CIS: Attagene CIS-FACTORIAL HepG2 Assay for human Specificity Protein 1 (Sp1) (AID 2282961). The settings on record: HepG2 Sp1 cis-reporter transcription, actives raise or lower the signal. The essentials:
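After transient transfection of HepG2 cells with cis-promoter reporter units and 24 h chemical treatment, reporter transcripts were quantified by RT-PCR and capillary electrophoresis fluorescence. Gain- and loss-of-signal fitted against DMSO.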

A short description of assay [8]: ATG_SREBP_CIS: Attagene CIS-FACTORIAL HepG2 Assay for human Sterol Regulatory Element Binding (SREBP) (AID 2282962). The settings on record: HepG2 Attagene cis-factorial SREBP reporter, mRNA; actives raise or lower the signal. The essentials:
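mRNA induction of transfected cis-promoter reporters in HepG2 cells, 24 h post-dose. Detection: RT-PCR with 6-FAM-labelled products, HpaI digest, capillary electrophoresis. DMSO served as negative control and baseline.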

The target of assay [9] is Signal transducer and activator of transcription 3 (Homo sapiens) (UniProt P40763). In words: ATG_STAT3_CIS: Attagene CIS-FACTORIAL HepG2 Assay for human Signal Transducer and Activator of Transcription 3 (STAT3) (AID 2282963). The settings on record: HepG2, Attagene cis-factorial STAT3 reporter transcription; actives raise or lower the signal. The essentials:
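Endogenous STAT3-responsive cis-element activity was read in transiently transfected HepG2 cells after 24 h treatment. Reporter transcripts were quantified via RT-PCR and capillary electrophoresis, with DMSO as negative control and bidirectional curve fitting.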

Assay [10] is described as follows: ATG_TAL_CIS: Attagene CIS-FACTORIAL HepG2 Assay for human TAL Basal Promoter (AID 2282966).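 Further: background control endpoint measuring basal TAL promoter reporter mRNA not a specific factor.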 The settings on record: HepG2 Attagene cis-factorial TAL promoter reporter; actives raise or lower the signal. The essentials: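 Fluorescence of labelled reporter cDNA fragments, resolved by capillary electrophoresis, gave the readout. Human HepG2 liver cells carried transiently transfected cis-element reporter units and were treated for 24 hours; activity was fitted bidirectionally against DMSO.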

Assay [11] is described as follows: ATG_TGFb_CIS: Attagene CIS-FACTORIAL HepG2 Assay for human Transforming Growth Factor (TGF) (AID 2282967). The settings on record: HepG2 Attagene CIS TGFb reporter, mRNA transcription; actives raise or lower the signal. The essentials:
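Cells were dosed for 24 hours, after which total RNA was reverse-transcribed and reporter sequences amplified, labeled and sized by capillary electrophoresis. Activity was fitted in both directions against DMSO.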

The target in assay [12] is Estrogen receptor (Homo sapiens) (UniProt P03372). In words: ATG_ERa_TRANS: Attagene TRANS-FACTORIAL HepG2 Assay for human Estrogen Receptor alpha (ERa) (AID 2282970; active means hit-call score of the fitted dose curve at least 0.9, where 1 is the maximum). The settings on record: HepG2 Attagene TRANS ERa GAL4 reporter, mRNA. The essentials:
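Human liver HepG2, transient transfection of multiple GAL4-UAS reporter units; TRANS format (exogenous NR-Gal4 chimera). 24 h dosing. Readout: reporter mRNA, RT-PCR, 6-FAM primer extension, HpaI digest, capillary electrophoresis. Positive direction vs DMSO.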

Assay [13] has as its target X-box-binding protein 1 (Homo sapiens) (UniProt P17861). In words: ATG_Xbp1_CIS: Attagene CIS-FACTORIAL HepG2 Assay for human X-box Binding Protein 1 (XBP1) (AID 2282972). The settings on record: HepG2 XBP1 cis-element reporter, Attagene multiplex; actives raise or lower the signal. The essentials:
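Fluorescence-labelled cDNA fragments from reporter transcripts, separated by capillary electrophoresis, give the signal. Source: HepG2 cells transfected with promoter-driven reporter units, harvested 24 h post-dose. DMSO served as reference for bidirectional curve fitting.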

Assay [14] is described as follows: ATG_M_19_TRANS: Attagene TRANS-FACTORIAL HepG2 Assay for M19 Transcription Factor (Internal Marker) (AID 2282974; active means hit-call score of the fitted dose curve at least 0.9, where 1 is the maximum). The settings on record: HepG2 Attagene TRANS-FACTORIAL M19 internal marker reporter. The essentials: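 Gain-of-signal in reporter mRNA, relative to DMSO, was scored from capillary electrophoresis fluorescence. HepG2 cells carried transiently transfected multiple reporter transcription units and were incubated with test chemicals for 24 h.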

A short description of assay [15]: ATG_TA_CIS: Attagene CIS-FACTORIAL HepG2 Assay for human TA Basal Promoter (AID 2282964). The settings on record: HepG2 Attagene CIS-factorial TA basal promoter reporter; actives raise or lower the signal. The essentials: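 Steps: transfect HepG2 with MRTUs; dose 24 h; isolate RNA, DNase-treat, reverse-transcribe; PCR and FAM-label reporter cDNA; digest with HpaI 2h at 37 C; run capillary electrophoresis. Activity fitted both directions against DMSO.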

Assay [16] can be described thus: ATG_GAL4_TRANS: Attagene TRANS-FACTORIAL HepG2 Assay for GAL4 (Internal Marker) (AID 2282976; active means hit-call score of the fitted dose curve at least 0.9, where 1 is the maximum). The conditions noted are these: HepG2 Attagene TRANS GAL4 internal marker reporter. The essentials: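 First, HepG2 cells were transfected with reporter units under GAL4-UAS control. Next, they were treated with chemical for 24 h. Finally, RNA was reverse-transcribed, PCR-amplified, FAM-labelled and resolved by capillary electrophoresis, with induction scored against DMSO.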

The nature of assay [17]: ATG_VDRE_CIS: Attagene CIS-FACTORIAL HepG2 Assay for human Vitamin D Receptor Element (VDRE) (AID 2282968). The settings on record: HepG2 VDRE cis-reporter transcription, actives raise or lower the signal. The essentials:
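Reporter mRNA induction, quantified by capillary electrophoresis of fluorescently labelled RT-PCR products, was read 24 h after dosing HepG2 cells carrying transiently transfected cis-regulated reporter units; gain or loss relative to DMSO.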

Assay [18] has as its target Nuclear receptor subfamily 1 group I member 3 (Homo sapiens) (UniProt Q14994). In words: ATG_CAR_TRANS: Attagene TRANS-FACTORIAL HepG2 Assay for human Constitutive Androstane Receptor (CAR) (AID 2282969; active means hit-call score of the fitted dose curve at least 0.9, where 1 is the maximum;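 further: activators raise reporter mRNA above DMSO so AC50 marks induction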). The conditions noted are these: HepG2 Attagene TRANS-FACTORIAL CAR reporter. The essentials:
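Readout is reporter mRNA induction, quantified by fluorescent primer extension and capillary electrophoresis after RT-PCR. Cells were HepG2 transiently carrying chimeric NR-Gal4 constructs with GAL4-UAS reporters, treated for 24 h; activity scored upward from DMSO.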

A short description of assay [19]: ATG_TCF_b_cat_CIS: Attagene CIS-FACTORIAL HepG2 Assay for human T-Cell-Factor with beta-catenin (TCF/b-cat) (AID 2282965). The settings on record: HepG2 TCF/beta-catenin cis-reporter transcription, actives raise or lower the signal. The essentials:
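Endogenous TCF/LEF activity read as reporter transcript level via RT-PCR and capillary electrophoresis fluorescence in transfected HepG2, 24 h exposure; gain or loss of signal fitted against DMSO controls.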

For assay [20], the target named is Steroid hormone receptor ERR1 (Homo sapiens) (UniProt P11474). In words: ATG_ERRa_TRANS: Attagene TRANS-FACTORIAL HepG2 Assay for human Estrogen-Related Receptor alpha (ERRa) (AID 2282971; active means hit-call score of the fitted dose curve at least 0.9, where 1 is the maximum). The settings on record: HepG2 Attagene TRANS reporter, ERRa transactivation. The essentials:
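Reporter transcript induction was quantified by RT-PCR and capillary electrophoresis of FAM-labelled, HpaI-cut products after 24 h treatment of HepG2 cells carrying transiently transfected GAL4-UAS reporter units and an exogenous ERRa-Gal4 fusion; activity scored as increase over DMSO.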

Signal transducer and activator of transcription 3 (Homo sapiens), sequence (P40763 whole entry, looked up): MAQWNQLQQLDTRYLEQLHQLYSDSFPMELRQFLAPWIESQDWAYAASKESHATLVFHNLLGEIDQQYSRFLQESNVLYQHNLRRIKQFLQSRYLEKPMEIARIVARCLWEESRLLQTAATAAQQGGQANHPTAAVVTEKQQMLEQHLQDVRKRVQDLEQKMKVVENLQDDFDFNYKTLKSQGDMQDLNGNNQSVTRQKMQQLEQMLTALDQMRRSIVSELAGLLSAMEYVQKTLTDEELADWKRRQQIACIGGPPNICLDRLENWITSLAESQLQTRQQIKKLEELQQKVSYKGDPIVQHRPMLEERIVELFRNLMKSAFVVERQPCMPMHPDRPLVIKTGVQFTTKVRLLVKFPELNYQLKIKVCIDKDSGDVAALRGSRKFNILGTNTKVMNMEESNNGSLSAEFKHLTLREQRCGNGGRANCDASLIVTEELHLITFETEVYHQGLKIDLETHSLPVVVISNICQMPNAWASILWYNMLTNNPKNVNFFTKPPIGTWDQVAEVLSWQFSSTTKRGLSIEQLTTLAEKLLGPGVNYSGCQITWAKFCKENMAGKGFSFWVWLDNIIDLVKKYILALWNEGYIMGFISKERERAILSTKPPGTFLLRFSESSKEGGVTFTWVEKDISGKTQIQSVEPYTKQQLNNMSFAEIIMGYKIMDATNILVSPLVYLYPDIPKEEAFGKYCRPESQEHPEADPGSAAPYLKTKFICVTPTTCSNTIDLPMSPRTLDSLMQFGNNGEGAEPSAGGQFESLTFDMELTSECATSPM
X-box-binding protein 1 (Homo sapiens), sequence (P17861 whole entry, looked up, the tested form may be a part): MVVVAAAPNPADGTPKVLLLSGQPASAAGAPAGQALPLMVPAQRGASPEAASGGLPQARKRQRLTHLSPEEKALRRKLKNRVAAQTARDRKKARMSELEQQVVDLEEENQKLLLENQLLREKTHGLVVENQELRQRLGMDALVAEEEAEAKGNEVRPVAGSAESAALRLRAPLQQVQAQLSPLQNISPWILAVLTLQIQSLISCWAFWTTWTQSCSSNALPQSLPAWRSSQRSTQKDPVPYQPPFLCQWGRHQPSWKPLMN
Estrogen receptor (Homo sapiens), sequence (P03372 whole entry, looked up, the tested form may be a part): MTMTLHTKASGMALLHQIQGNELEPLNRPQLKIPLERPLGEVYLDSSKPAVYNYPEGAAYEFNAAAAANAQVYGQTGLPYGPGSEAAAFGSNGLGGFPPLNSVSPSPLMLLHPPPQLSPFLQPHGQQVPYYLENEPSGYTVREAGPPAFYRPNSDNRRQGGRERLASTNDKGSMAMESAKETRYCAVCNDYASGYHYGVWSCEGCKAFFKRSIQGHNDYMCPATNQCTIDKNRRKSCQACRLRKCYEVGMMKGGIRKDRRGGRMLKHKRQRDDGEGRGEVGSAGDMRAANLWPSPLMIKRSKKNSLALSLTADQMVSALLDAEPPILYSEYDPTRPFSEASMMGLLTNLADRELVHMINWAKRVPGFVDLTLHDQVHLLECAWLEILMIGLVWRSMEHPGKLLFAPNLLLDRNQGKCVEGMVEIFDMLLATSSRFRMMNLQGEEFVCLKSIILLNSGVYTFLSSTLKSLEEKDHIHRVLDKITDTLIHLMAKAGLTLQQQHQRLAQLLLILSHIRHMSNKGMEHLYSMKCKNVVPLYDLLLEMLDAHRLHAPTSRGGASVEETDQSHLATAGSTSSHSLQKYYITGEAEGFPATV
Transcription factor Sp1 (Homo sapiens), sequence (P08047 whole entry, looked up): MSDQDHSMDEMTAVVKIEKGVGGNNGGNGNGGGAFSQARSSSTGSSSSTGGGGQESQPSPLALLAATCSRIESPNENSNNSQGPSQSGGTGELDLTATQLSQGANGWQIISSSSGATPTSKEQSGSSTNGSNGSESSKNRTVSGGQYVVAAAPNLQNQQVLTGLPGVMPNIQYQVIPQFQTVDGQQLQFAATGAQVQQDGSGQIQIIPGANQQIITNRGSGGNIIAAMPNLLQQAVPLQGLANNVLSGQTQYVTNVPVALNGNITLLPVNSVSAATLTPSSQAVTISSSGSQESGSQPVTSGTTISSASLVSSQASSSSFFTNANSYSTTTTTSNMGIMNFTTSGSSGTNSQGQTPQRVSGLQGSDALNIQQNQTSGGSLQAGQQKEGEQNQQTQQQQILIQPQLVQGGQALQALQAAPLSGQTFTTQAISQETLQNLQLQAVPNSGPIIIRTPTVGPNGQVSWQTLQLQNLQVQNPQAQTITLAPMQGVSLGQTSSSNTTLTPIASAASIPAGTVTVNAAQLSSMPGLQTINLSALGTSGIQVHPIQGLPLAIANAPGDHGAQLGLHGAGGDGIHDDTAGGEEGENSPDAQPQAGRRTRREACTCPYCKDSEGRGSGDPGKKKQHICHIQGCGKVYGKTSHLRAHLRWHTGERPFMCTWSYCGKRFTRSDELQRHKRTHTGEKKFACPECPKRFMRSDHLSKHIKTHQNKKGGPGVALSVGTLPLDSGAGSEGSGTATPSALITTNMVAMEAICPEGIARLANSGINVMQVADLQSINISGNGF
Paired box protein Pax-6 (Homo sapiens), sequence (P26367 whole entry, looked up): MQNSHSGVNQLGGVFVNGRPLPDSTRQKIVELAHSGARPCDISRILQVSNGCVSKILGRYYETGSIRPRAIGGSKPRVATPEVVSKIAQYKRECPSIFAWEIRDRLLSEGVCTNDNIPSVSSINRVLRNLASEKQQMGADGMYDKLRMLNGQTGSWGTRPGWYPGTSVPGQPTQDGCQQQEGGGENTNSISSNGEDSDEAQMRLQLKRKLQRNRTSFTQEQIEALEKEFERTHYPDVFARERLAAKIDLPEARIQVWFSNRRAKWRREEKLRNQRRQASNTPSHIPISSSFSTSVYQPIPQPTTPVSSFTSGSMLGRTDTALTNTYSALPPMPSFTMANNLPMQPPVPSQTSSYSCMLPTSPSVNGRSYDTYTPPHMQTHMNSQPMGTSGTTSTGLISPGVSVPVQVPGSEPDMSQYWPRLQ
Steroid hormone receptor ERR1 (Homo sapiens), sequence (P11474 whole entry, looked up, the tested form may be a part): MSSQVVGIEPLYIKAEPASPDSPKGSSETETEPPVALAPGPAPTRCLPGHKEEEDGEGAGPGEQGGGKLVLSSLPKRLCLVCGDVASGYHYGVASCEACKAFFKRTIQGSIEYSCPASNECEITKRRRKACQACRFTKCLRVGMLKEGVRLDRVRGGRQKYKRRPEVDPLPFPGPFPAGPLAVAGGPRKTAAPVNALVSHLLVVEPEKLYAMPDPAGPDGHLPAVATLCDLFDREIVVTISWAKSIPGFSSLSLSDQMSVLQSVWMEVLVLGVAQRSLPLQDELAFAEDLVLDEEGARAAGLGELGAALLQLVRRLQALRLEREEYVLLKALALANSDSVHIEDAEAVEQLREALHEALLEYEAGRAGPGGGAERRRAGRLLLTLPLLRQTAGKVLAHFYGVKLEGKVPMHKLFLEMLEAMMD
Nuclear receptor subfamily 1 group I member 3 (Homo sapiens), sequence (Q14994 whole entry, looked up, the tested form may be a part): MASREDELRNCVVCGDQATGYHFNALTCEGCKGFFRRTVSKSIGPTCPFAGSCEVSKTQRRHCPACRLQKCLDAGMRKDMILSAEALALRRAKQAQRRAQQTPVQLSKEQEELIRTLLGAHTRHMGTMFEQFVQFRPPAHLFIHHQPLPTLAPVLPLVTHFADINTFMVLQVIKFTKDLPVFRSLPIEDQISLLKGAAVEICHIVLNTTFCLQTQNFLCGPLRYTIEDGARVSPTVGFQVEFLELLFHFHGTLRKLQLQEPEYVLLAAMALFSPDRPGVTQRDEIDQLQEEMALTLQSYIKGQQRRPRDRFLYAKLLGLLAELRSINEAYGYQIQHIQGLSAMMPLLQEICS

Regarding `CCOCOCC`, the outcome in [1], in assay [2], in assay [3], in [4], in assay [5] and in assay [6] was inactive. For the same compound, the result in assay [7], in assay [8], in assay [9], in assay [10], in assay [11] and in assay [12] was inactive. Also, the result in assay [13] and in [14] was inactive.

One may read the AC50 as the concentration at which the activity in the assay is half-maximal. On to `CCCCCCCCCCCCCC[P+](CCCC)(CCCC)CCCC`, for which the result in assay [1], in assay [3], in [4], in assay [5], in assay [6] and in [9] was inactive. Besides, the compound was classed as inactive in assay [15], in assay [10], in assay [11], in assay [12], in [14] and in [16]. Also, the AC50 in assay [2] was 0.81 µM (active); in assay [7], 0.969 µM (active); in [8] it was 1.24 µM (active); in assay [13], 0.834 µM (active).

Regarding `CCn1c2ccccc2c2ccccc21`, the outcome in assay [1], in assay [2], in assay [4], in assay [6], in assay [9] and in assay [15] was inactive. For the same compound, the compound was classed as inactive in assay [10], in [17], in assay [18], in [12] and in assay [13]. The half-maximal activity concentration (AC50) in [3] is 26.2 µM (active); in assay [7], 167 µM (active); in assay [8], 153 µM (active); in assay [11] it was 0.0275 µM (active).

In the case of `OCCCC(F)(F)C(F)(F)C(F)(F)C(F)(F)C(F)(F)C(F)(F)C(F)(F)C(F)(F)F`, the outcome in [1], in assay [3], in assay [6], in [7], in assay [8] and in [9] was inactive. The result in assay [15], in assay [10], in assay [11], in assay [20] and in assay [13] was inactive. The AC50 in assay [2] is 29.9 µM (active); in assay [4], 20.9 µM (active); in assay [19], 28.9 µM (active); in [12] it was 10.9 µM (active).
